The campaign covered roughly 39,000 compounds. About 3,300 (8.5%) were called active. The list comes from a sample in which actives are over-represented; it also holds similar structures and randomly drawn compounds.

The assay relates to HepG2. Put plainly: cytotoxicity call (relative viability < 0.9). To be noted: 10 µM.
Turning to `C[C@H](CO)N1C[C@H](C)[C@@H](CN(C)S(=O)(=O)c2ccccc2)Oc2ccc(NS(=O)(=O)c3ccccc3)cc2C1=O`, the cytotoxicity call is “inactive”.

For `O=c1cc(-c2ccc(O)cc2)oc2cc(O)cc(O)c12`, the cytotoxicity call is “inactive”.

`C[C@@H]1CCCCO[C@H](CN(C)Cc2ccc(C(F)(F)F)cc2)[C@@H](C)CN([C@H](C)CO)C(=O)c2cc(NS(=O)(=O)c3ccc(Cl)cc3)ccc2O1`: the cytotoxicity call was “active”.

As to `Cc1noc(C)c1S(=O)(=O)Nc1ccc2c(c1)CC(=O)N([C@@H](C)CO)C[C@@H](C)[C@H](CN(C)Cc1ccccc1)O2`, the cytotoxicity call was “inactive”.

Regarding `C[C@H](CO)N1C[C@H](C)[C@@H](CN(C)Cc2ccc(C(F)(F)F)cc2)Oc2ccc(NC(=O)CCC(F)(F)F)cc2CC1=O`, the cytotoxicity call is “inactive”.

For `C[C@@H]1CCCCO[C@@H](CN(C)C(=O)Nc2ccc(C(F)(F)F)cc2)[C@@H](C)CN([C@H](C)CO)C(=O)c2cc(NS(=O)(=O)c3cn(C)cn3)ccc2O1`, the cytotoxicity call was “inactive”.

With `CC(C)NC(=O)Nc1cccc2c1O[C@@H](CN(C)Cc1ccc(Oc3ccccc3)cc1)[C@@H](C)CN([C@@H](C)CO)C2=O`, the cytotoxicity call is “inactive”.

Consider `CCS(=O)(=O)Nc1ccc2c(c1)C(=O)N(C)[C@@H]1CC[C@H](CC(=O)N[C@@H]3CCN(Cc4ccccc4)C3)O[C@H]1CO2`, for which the cytotoxicity call is “inactive”.

Turning to `COc1ccc(CN(C)C[C@@H]2OCCCC[C@H](C)Oc3ccc(NC(=O)Nc4ccccc4)cc3C(=O)N([C@@H](C)CO)C[C@H]2C)cc1`, the cytotoxicity call was “inactive”.

As for `C[C@@H]1CCCCO[C@H](CN(C)C(=O)c2ccccc2)[C@@H](C)CN([C@H](C)CO)C(=O)c2cc(NS(=O)(=O)c3ccc(Cl)cc3)ccc2O1`, the cytotoxicity call was “inactive”.

Regarding `O=C(c1cccnc1)N1CCOCC1`, the cytotoxicity call was “active”.

`CS(=O)(=O)Nc1ccc2oc3c(OC(F)F)ccc(C(=O)Nc4c(Cl)cncc4Cl)c3c2c1`: the cytotoxicity call is “inactive”.

As for `CCSC(=O)NC1CCCCC1`, the cytotoxicity call is “inactive”.

Regarding `C[C@@H]1CN([C@@H](C)CO)C(=O)c2cc(NC(=O)CCC(F)(F)F)ccc2O[C@@H](C)CCCCO[C@@H]1CN(C)CC1CCCCC1`, the cytotoxicity call was “inactive”.

Consider `C[C@@H]1CN([C@@H](C)CO)C(=O)Cc2cc(NC(=O)NC3CCCCC3)ccc2O[C@H]1CN(C)Cc1ccc(C(F)(F)F)cc1`, for which the cytotoxicity call was “inactive”.

`C[C@H]1CN([C@@H](C)CO)C(=O)c2cccc(NC(=O)Nc3ccc(C(F)(F)F)cc3)c2O[C@@H]1CN(C)Cc1ccc(Oc2ccccc2)cc1`: the cytotoxicity call is “inactive”.

With `COc1ccc(NC(=O)N2C[C@H](O)COC[C@@H]3O[C@@H](CC(=O)NCc4ccccc4OC)CC[C@H]32)cc1`, the cytotoxicity call was “inactive”.

Take `C[C@@H]1CN([C@H](C)CO)C(=O)c2cc(NC(=O)Nc3ccc(F)cc3)ccc2O[C@@H](C)CCCCO[C@H]1CN(C)Cc1ccc(Cl)c(Cl)c1`: the cytotoxicity call is “active”.

Consider `C[C@@H]1CCCCO[C@H](CN(C)Cc2ccc(Cl)c(Cl)c2)[C@H](C)CN([C@@H](C)CO)C(=O)c2cc(NS(=O)(=O)c3ccc(F)cc3)ccc2O1`, for which the cytotoxicity call is “active”.

Turning to `C[C@@H]1CN([C@@H](C)CO)C(=O)Cc2cc(NC(=O)Nc3ccc(C(F)(F)F)cc3)ccc2O[C@H]1CN(C)Cc1ccc(C(F)(F)F)cc1`, the cytotoxicity call is “active”.

For the compound `C[C@H](CO)N1C[C@H](C)[C@H](CN(C)C)OCCCC[C@H](C)Oc2ccc(NC(=O)Nc3cccc4ccccc34)cc2C1=O`, the cytotoxicity call is “inactive”.

Turning to `Cc1noc(C)c1NC(=O)Nc1ccc2c(c1)CC(=O)N([C@H](C)CO)C[C@@H](C)[C@H](CN(C)Cc1ccc(Cl)c(Cl)c1)O2`, the cytotoxicity call was “inactive”.

On to `C[C@H](CO)N1C[C@H](C)[C@H](CN(C)Cc2ccncc2)Oc2ccc(NS(=O)(=O)c3ccccc3)cc2C1=O`, for which the cytotoxicity call was “inactive”.

Turning to `C[C@H](CO)N1C[C@H](C)[C@H](CN(C)S(=O)(=O)c2ccc(F)cc2)Oc2ncc(C#Cc3cccc(F)c3)cc2C1=O`, the cytotoxicity call is “active”.

As for `C=CCOC(=O)N(C)C[C@@H]1OCCCC[C@H](C)Oc2ccc(NC(=O)Nc3ccccc3)cc2C(=O)N([C@H](C)COC(=O)c2ccccc2)C[C@H]1C`, the cytotoxicity call is “inactive”.

For `C[C@@H]1CN([C@H](C)CO)C(=O)CCCn2cc(nn2)CO[C@@H]1CN(C)C(=O)C1CC1`, the cytotoxicity call is “inactive”.

Take `CC(C)NC(=O)N(C)C[C@H]1Oc2c(NC(=O)Nc3ccc4c(c3)OCO4)cccc2C(=O)N([C@@H](C)CO)C[C@H]1C`: the cytotoxicity call was “inactive”.

As to `C[C@@H]1CCCCO[C@H](CN(C)CC2CCCCC2)[C@H](C)CN([C@H](C)CO)C(=O)c2cc(NC(=O)c3ccccc3)ccc2O1`, the cytotoxicity call is “active”.

Take `C[C@@H]1CCCCO[C@H](CN(C)Cc2ccc(C(=O)Nc3ccccc3N)cc2)[C@@H](C)CN([C@@H](C)CO)C(=O)c2cc(N(C)C)ccc2O1`: the cytotoxicity call was “inactive”.

With `C[C@H](CO)N1C[C@H](C)[C@@H](CN(C)C(=O)Cc2ccccn2)Oc2ncc(C#CC3CCCCC3)cc2C1=O`, the cytotoxicity call is “inactive”.

Turning to `C[C@H](CO)N1C[C@H](C)[C@H](CN(C)Cc2ccc(C(F)(F)F)cc2)Oc2ccc(NC(=O)Nc3ccc(F)cc3)cc2CC1=O`, the cytotoxicity call was “active”.

For `C[C@@H]1CN([C@H](C)CO)C(=O)c2cccc(NC(=O)c3ccncc3)c2O[C@H]1CN(C)C(=O)Nc1ccc2c(c1)OCO2`, the cytotoxicity call is “inactive”.

With `CN1CCC(=C2c3ccccc3CCc3sccc32)CC1.O=C(O)CC(O)C(=O)O`, the cytotoxicity call is “inactive”.

Take `Oc1c(I)cc(Cl)c2cccnc12`: the cytotoxicity call was “active”.

As for `O=C1O[C@@H](c2ccccc2)[C@@H](c2ccccc2)N2[C@@H](c3ccc(O)cc3)[C@]3(C(=O)Nc4ccc(C#CC5=CCCCC5)cc43)[C@@H](C(=O)NC[C@H](O)c3ccccc3)[C@H]12`, the cytotoxicity call was “inactive”.

On to `CCOc1ccc(Nc2nc3c(=O)nc[nH]c3n2[C@H]2O[C@@H](CO)[C@@H](O)[C@@H]2O)cc1`, for which the cytotoxicity call was “inactive”.

For the compound `CC1(C)CCC2=C(O1)C(=O)c1ccccc1C2=O` [alpha-LAPACHONE ], the cytotoxicity call was “inactive”.

For the compound `C[C@H]1CCCCO[C@@H](CN(C)C(=O)Nc2cccc3ccccc23)[C@@H](C)CN([C@@H](C)CO)C(=O)c2cc(NC(=O)Cc3ccccc3)ccc2O1`, the cytotoxicity call is “active”.

For the compound `O=C(C[C@H]1CC[C@H]2[C@@H](COC[C@H](O)CN2S(=O)(=O)c2ccc(F)cc2)O1)N[C@H]1CCN(Cc2ccccc2)C1`, the cytotoxicity call was “inactive”.

With `CCNC(=O)C[C@H]1CC[C@@H](NC(=O)C2CC2)[C@@H](CO)O1`, the cytotoxicity call is “inactive”.

As for `Clc1ccc(Cn2ccnc2)cc1`, the cytotoxicity call was “inactive”.

Regarding `C[C@@H]1CCCCO[C@@H](CN(C)C(=O)NC2CCCCC2)[C@H](C)CN([C@H](C)CO)C(=O)c2cc(NC(=O)CCC(F)(F)F)ccc2O1`, the cytotoxicity call is “inactive”.

On to `C[C@@H]1CN([C@@H](C)CO)C(=O)c2cc(NC(=O)CCCCCC(=O)Nc3ccccc3N)ccc2O[C@@H](C)CCCCO[C@@H]1CN(C)CC1CCCCC1`, for which the cytotoxicity call was “inactive”.

`Cc1ccc(S[C@]2(C(=O)NC(C)C)CC(=O)N(Cc3ccccc3Cl)[C@@H]2c2ccc(CO)cc2I)cc1`: the cytotoxicity call was “inactive”.
